Measurements from PubChem BioAssay (Tox21).
Inconclusive results are not listed. Activity calls are given as the source filed them. Calls follow the shape of the dose curve; as a rule, active = well fitted curve in the direction sought with a large enough effect in the repeat runs; inconclusive = weak or mixed curves; inactive = no such curve, though single readings can be large; an effect the other way counts as inactive or inconclusive.

Tests used:
[1] = qHTS RealTime-Glo MT Cell Viability Assay in HepG2 cells - 24 hour (AID 1224867); also: nearly all actives have a fitted effect of over 50% in size
Method in brief: (§1)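 Viability was tracked continuously by NanoLuc luminescence from prosubstrate reduced by living HepG2 cells, at successive time points over 40 h of compound exposure. Cells with reagent were preincubated 5 h at 37 °C before compound addition.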

[2] = A CellTox Green Cytotoxicity Assay to monitor cytotoxicity in HEK293 cells - 0 hour (AID 1224869); also: nearly all actives have a fitted effect of over 50% in size
Method in brief: (§2)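 HEK293 cells premixed with CellTox Green dye were seeded at 600 cells/well and left 5 h at 37 C/5% CO2 before pin transfer of 23 nL compound in DMSO. Fluorescence from dye bound to dead-cell DNA was read during 40 h treatment.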

[3] = qHTS RealTime-Glo MT Cell Viability Assay in HepG2 cells - 40 hour (AID 1224870); also: nearly all actives have a fitted effect of over 50% in size
Method in brief: (§3)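 HepG2 cells (600/well) mixed with RealTime-Glo MT reagent, settled 5 h at 37 C/5% CO2 before compound addition. Nonlytic NanoLuc luminescence from viable-cell prosubstrate reduction read repeatedly during 40 h treatment at 37 C.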

[4] = A CellTox Green Cytotoxicity Assay to monitor cytotoxicity in HEK293 cells - 40 hour (AID 1224871); also: nearly all actives have a fitted effect of over 45% in size
Method in brief: as §2

[5] = qHTS RealTime-Glo MT Cell Viability Assay in HEK293 cells - 16 hour (AID 1224872); also: top concentration of the series differs between compounds; nearly all actives have a fitted effect of over 50% in size
Method in brief: (§4)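 Viability tracked continuously by luminescence as live cells reduce a prosubstrate for NanoLuc; HEK293 cells preincubated 5 h, compound-treated at 37 C, and read at 0, 8, 16, 24, 32 and 40 h.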

[6] = qHTS RealTime-Glo MT Cell Viability Assay in HepG2 cells - 8 hour (AID 1224873); also: nearly all actives have a fitted effect of over 55% in size
Method in brief: as §3

[7] = A CellTox Green Cytotoxicity Assay to monitor cytotoxicity in HepG2 cells - 16 hour (AID 1224876); also: nearly all actives have a fitted effect of over 45% in size
Method in brief: (§5)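 HepG2 cells were seeded together with the CellTox Green dye at 600 cells/well, left 5 h at 37 C/5% CO2, then given compounds in DMSO. Fluorescence from dye bound to dead-cell DNA was read repeatedly over 40 h of treatment at 37 C.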

[8] = qHTS RealTime-Glo MT Cell Viability Assay in HepG2 cells - 32 hour (AID 1224877); also: nearly all actives have a fitted effect of over 55% in size
Method in brief: as §1

[9] = A CellTox Green Cytotoxicity Assay to monitor cytotoxicity in HepG2 cells - 24 hour (AID 1224878); also: nearly all actives have a fitted effect of over 45% in size
Method in brief: as §5

[10] = A CellTox Green Cytotoxicity Assay to monitor cytotoxicity in HepG2 cells - 40 hour (AID 1224879); also: nearly all actives have a fitted effect of over 40% in size; also: potency is read from the fitted curve at half-maximal effect
Method in brief: as §5

[11] = qHTS RealTime-Glo MT Cell Viability Assay in HEK293 cells - 0 hour (AID 1224880); also: top concentration of the series differs between compounds; nearly all actives have a fitted effect of over 45% in size
Method in brief: (§6)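 HEK293 cells mixed with RealTime-Glo reagents (NanoLuc plus cell-permeant prosubstrate) at 600 cells/well, preincubated 5 h at 37 C/5% CO2, then given 23 nL compound in DMSO. Nonlytic luminescence from viable cells was read at 0, 8, 16, 24, 32 and 40 h.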

[12] = A CellTox Green Cytotoxicity Assay to monitor cytotoxicity in HEK293 cells - 32 hour (AID 1224881); also: nearly all actives have a fitted effect of over 40% in size
Method in brief: as §2

[13] = A CellTox Green Cytotoxicity Assay to monitor cytotoxicity in HepG2 cells - 0 hour (AID 1224882); also: nearly all actives have a fitted effect of over 35% in size
Method in brief: as §5

[14] = A CellTox Green Cytotoxicity Assay to monitor cytotoxicity in HepG2 cells - 32 hour (AID 1224883); also: nearly all actives have a fitted effect of over 50% in size
Method in brief: as §5

[15] = A CellTox Green Cytotoxicity Assay to monitor cytotoxicity in HEK293 cells - 8 hour (AID 1224884); also: nearly all actives have a fitted effect of over 35% in size
Method in brief: as §2

[16] = qHTS RealTime-Glo MT Cell Viability Assay in HepG2 cells - 16 hour (AID 1224885); also: nearly all actives have a fitted effect of over 50% in size
Method in brief: as §1

[17] = qHTS RealTime-Glo MT Cell Viability Assay in HEK293 cells - 24 hour (AID 1224886); also: nearly all actives have a fitted effect of over 50% in size; also: potency is read from the fitted curve at half-maximal effect
Method in brief: as §4

[18] = A CellTox Green Cytotoxicity Assay to monitor cytotoxicity in HEK293 cells - 24 hour (AID 1224875)
Method in brief: as §2

[19] = qHTS RealTime-Glo MT Cell Viability Assay in HEK293 cells - 40 hour (AID 1224874); details: RealTime-Glo luminescence; max response: active compounds read low; also: nearly all actives have a fitted effect of over 50% in size
Method in brief: as §6

[20] = qHTS RealTime-Glo MT Cell Viability Assay in HEK293 cells - 32 hour (AID 1224868)
Method in brief: as §4
% is scaled to controls: 0 for no effect and ±100 for the full control effect.

Cc1c(C(=O)c2c[nH]n(C)c2=O)ccc(S(C)(=O)=O)c1C1=NOCC1
inactive: outcome [1] | Potency [2] | outcome [3] | Potency [4] | Potency [5] | outcome [6] | Potency [7] | outcome [8] | Potency [9] | Potency [10] | Potency [11] | Potency [12] | Potency [13] | Potency [14] | Potency [15] | outcome [16] | Potency [17]

COc1cc2c(cc1OC)C(=O)C(CC1CCN(Cc3ccccc3)CC1)C2 (configuration not stated)
active: Potency [10] 21.3 µM | Potency [17] 21.3 µM
inactive: outcome [1] | Potency [2] | outcome [3] | Potency [4] | outcome [6] | Potency [18] | Potency [7] | outcome [8] | Potency [9] | Potency [11] | Potency [12] | Potency [13] | Potency [15] | outcome [16]

CC(C)OC(=O)OCOP(=O)(CO[C@H](C)Cn1cnc2c(N)ncnc21)OCOC(=O)OC(C)C
inactive: outcome [1] | Potency [2] | outcome [3] | Potency [4] | Potency [5] | outcome [6] | Potency [7] | Potency [9] | Potency [10] | Potency [11] | Potency [12] | Potency [13] | Potency [14] | Potency [15] | outcome [16] | Potency [17]

CCCCCCCCCCCCCBr
inactive: outcome [1] | Potency [2] | outcome [3] | Potency [4] | outcome [6] | Potency [18] | Potency [7] | outcome [8] | Potency [9] | Potency [10] | Potency [12] | Potency [13] | Potency [14] | Potency [15] | outcome [16]

CSc1cnccn1
inactive: outcome [1] | Potency [2] | outcome [3] | Potency [4] | Potency [5] | outcome [6] | Potency [18] | Potency [7] | outcome [8] | Potency [9] | Potency [10] | Potency [11] | Potency [12] | Potency [13] | Potency [14] | Potency [15] | outcome [16] | Potency [17]

C=CCCCC
inactive: outcome [1] | Potency [2] | outcome [3] | Potency [4] | Potency [5] | outcome [6] | max response [19] 10.8% | Potency [18] | Potency [7] | Potency [9] | Potency [10] | Potency [11] | Potency [12] | Potency [13] | Potency [14] | Potency [15] | outcome [16] | Potency [17]

CCO
inactive: outcome [1] | Potency [2] | Potency [4] | Potency [5] | outcome [6] | max response [19] 0.927% | Potency [18] | Potency [7] | outcome [8] | Potency [9] | Potency [10] | Potency [11] | Potency [12] | Potency [13] | Potency [14] | Potency [15] | outcome [16] | Potency [17]

CC(C)(C)NC[C@H](O)COc1cccc2c1CCCC2=O
inactive: outcome [1] | outcome [3] | Potency [5] | outcome [6] | max response [19] -12% | Potency [7] | outcome [8] | Potency [9] | Potency [10] | Potency [11] | Potency [12] | Potency [13] | Potency [14] | outcome [16] | Potency [17]

CCC(C)OC(C)CC (configuration not stated)
inactive: outcome [1] | Potency [2] | outcome [3] | Potency [4] | outcome [6] | max response [19] -6.97% | Potency [18] | Potency [7] | outcome [8] | Potency [9] | Potency [10] | Potency [11] | Potency [12] | Potency [13] | Potency [14] | Potency [15] | outcome [16] | Potency [17]

CC(=O)Nc1ccc(OC(=O)c2ccccc2OC(C)=O)cc1
inactive: outcome [1] | Potency [2] | outcome [3] | Potency [5] | outcome [6] | max response [19] 3.46% | Potency [7] | outcome [8] | Potency [9] | Potency [10] | Potency [11] | Potency [13] | Potency [14] | Potency [15] | outcome [16] | Potency [17]

CN(C)CCOC(=O)C(c1ccccc1)C1(O)CCCC1 (configuration not stated)
inactive: outcome [1] | Potency [2] | outcome [3] | Potency [4] | Potency [5] | outcome [6] | max response [19] -2.33% | Potency [18] | Potency [7] | Potency [9] | Potency [10] | Potency [11] | Potency [12] | Potency [13] | Potency [14] | Potency [15] | outcome [16] | Potency [17]

CCC(C(=O)OCCN1CCOC(c2ccccc2)C1C)c1ccccc1 (configuration not stated)
inactive: outcome [1] | Potency [2] | Potency [4] | outcome [6] | Potency [18] | Potency [7] | outcome [8] | Potency [9] | Potency [10] | Potency [11] | Potency [12] | Potency [13] | Potency [14] | Potency [15] | outcome [16]

CCC/C=C(\C=O)CC
inactive: Potency [20] | Potency [2] | outcome [3] | Potency [4] | Potency [5] | outcome [6] | max response [19] -24.3% | Potency [18] | Potency [7] | outcome [8] | Potency [9] | Potency [10] | Potency [11] | Potency [12] | Potency [13] | Potency [14] | Potency [15] | outcome [16] | Potency [17]

CC1(C)O[C@H]2CC(=O)OC[C@]23[C@H]2CC[C@@]4(C)[C@H](c5ccoc5)OC(=O)[C@H]5O[C@]54[C@]2(C)C(=O)C[C@@H]13
inactive: outcome [1] | Potency [2] | outcome [3] | Potency [4] | outcome [6] | max response [19] 3.36% | Potency [18] | Potency [7] | outcome [8] | Potency [9] | Potency [10] | Potency [11] | Potency [12] | Potency [13] | Potency [14] | Potency [15] | outcome [16] | Potency [17]

Nc1nc(-c2ccccc2)c(Br)c(=O)[nH]1
inactive: outcome [1] | Potency [2] | Potency [4] | Potency [5] | outcome [6] | max response [19] -3.06% | Potency [18] | Potency [7] | outcome [8] | Potency [10] | Potency [11] | Potency [12] | Potency [13] | Potency [14] | Potency [15] | outcome [16] | Potency [17]

CC1c2ccccc2CN1NC(=O)c1ccc(Cl)c(S(N)(=O)=O)c1 (configuration not stated)
inactive: outcome [1] | Potency [2] | outcome [3] | Potency [4] | outcome [6] | max response [19] -0.0255% | Potency [18] | Potency [7] | outcome [8] | Potency [9] | Potency [10] | Potency [11] | Potency [12] | Potency [13] | Potency [14] | Potency [15] | outcome [16] | Potency [17]
